IL-1B inflam inh – inflammasome signaling inhibition, IL-1 beta readout; THP-1 LPS/ATP IL-1B secretion, AlphaLISA, 16 h; active compounds read low; activity change, % at 57.5 µM; 4.7% of 360,000 active; in the data active = activity change below about -50%; inconclusive = mostly about -30% to -49%; also: % is scaled to controls: 0 for no effect and ±100 for the full control effect
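Secreted IL-1B measured by AlphaLISA bead assay after 16 h compound exposure of THP-1 cells; compounds (final up to 57.5 uM) added 1 h before LPS (250 ng/mL) and ATP (1.25 mM) stimulation; lower signal means less secretion.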
D3 ag – agonists of human D3 dopamine receptor; P35462; D3R DiscoveRx beta-arrestin cells, luminescence, 90 min; max activation, %; 0.58% of 410,000 active; AID 652048; in the data active = max activation above about 30%; also: 0% is about no effect
Target sequence (P35462 whole entry, looked up): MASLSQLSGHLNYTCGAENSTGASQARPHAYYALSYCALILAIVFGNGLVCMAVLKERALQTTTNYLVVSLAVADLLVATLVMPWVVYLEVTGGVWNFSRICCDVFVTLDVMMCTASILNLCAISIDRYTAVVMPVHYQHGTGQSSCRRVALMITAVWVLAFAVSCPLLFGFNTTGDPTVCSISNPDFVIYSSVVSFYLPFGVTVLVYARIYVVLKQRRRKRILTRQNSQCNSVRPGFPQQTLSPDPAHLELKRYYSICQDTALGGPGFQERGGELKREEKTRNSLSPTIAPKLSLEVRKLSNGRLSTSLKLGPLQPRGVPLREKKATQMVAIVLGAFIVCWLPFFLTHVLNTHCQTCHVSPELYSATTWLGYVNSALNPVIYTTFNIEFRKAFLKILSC
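Cells at 1500/well, incubated overnight, then treated with pinned compounds (dopamine as control) for 90 min at 37 degrees C. DiscoveRx reagent added for 30 - 60 minutes at room temperature; luminescence read.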
ATXN viability – reduces viability in counter-screen for ATXN expression inhibitors; S2 cells (HEK-293 line with an ATXN2-luciferase reporter) viability, CellTiter-Fluor protease fluorescence, 24 h; Potency, µM (top dose mostly 56.7 µM), usual class: cytotoxic; 0.49% of 400,000 active; AID 651635; also: potency is read from the fitted curve at half-maximal effect; nearly all actives have a fitted effect of over 40% in size
Integrin act MD – activators of alpha7 integrin expression for muscular dystrophy; Potency, µM (titrated, usually from 38.3 µM), inactives show at the top dose activation, hits mostly activators; 0.064% of 350,000 active; alpha7betagal myoblasts, beta-gal FDG fluorescence, 48 h;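 also: potency is read from the fitted curve at half-maximal effect; 100% = response of the positive control SU9516; nearly all actives have a fitted effect of over 60% in size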
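Alpha7betagal+/- myoblasts (passage 13) were plated 16-24 hr, then exposed to compounds (1:260 dilution of DMSO stock) for 48 hours at 37C. After MPER lysis, β-galactosidase reporter activity was read as FDG fluorescence (ex 480/em 540) after 30 minutes.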
DRD3 antagonist – antagonists of human D3 dopamine receptor | P35462 | D3R cells, DiscoveRx beta-arrestin luminescence, antagonist mode; active compounds read low | max response, negative = inhibition, % | 2.5% of 360,000 active; in the data active = max response below about -50%; inconclusive = no clear call, values can overlap the other calls; also: % is scaled to controls: 0 for no effect and ±100 for the full control effect
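Cells plated overnight at 1500 cells/well, then exposed to library compounds with dopamine controls for 90 minutes at 37 degrees C. DiscoveRx reagent added for 30–60 minutes at room temperature; luminescence read, quantitative HTS format.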
ATXN2 expr inh – ATXN2 expression inhibition | HEK-293 ATXN2-luciferase reporter, luminescence, 24 h | Potency, µM (top dose mostly 57 µM), inactives show top-dose activity change, negative = inhibition, most hits filed as inhibitors | 0.72% of 360,000 active | AID 1745845; also: potency is read from the fitted curve at half-maximal effect; % is scaled to controls: 0 for no effect and ±100 for the full control effect; nearly all actives have a fitted effect of over 55% in size
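qHTS (up to 57 uM final) was run with 24 h compound exposure of reporter cells at 37 °C. Each well was multiplexed: SteadyGlo luminescence measured ATXN2-luciferase expression after a fluorogenic Gly-Phe-AFC viability readout (25 uM final).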
* hit, by the source's call; i = inactive; ? = inconclusive; / = no result shown; ! = not active in a repeat. Rows were chosen to be rich in hits. Some 7% of all compounds tested hit in one or more screens of this group. Unless noted, calls follow the shape of the dose curve; as a rule, active = well fitted curve in the direction sought with a large enough effect; inconclusive = small, poorly fitted or top-dose-only effect, or another doubt; inactive = no such curve, though single readings can be large; an effect the other way counts as inactive or inconclusive.

SMILES | IL-1B inflam inh | D3 ag | ATXN viability | Integrin act MD | DRD3 antagonist | ATXN2 expr inh
O=C(COC(=O)c1ccccc1NC(=O)c1ccco1)NCCC1=CCCCC1 | 13 | 10 | ? | -7% | -2 | 32%
OC(c1ccc(F)c(F)c1)c1nc(-c2cccc(F)c2)cs1 (centres undefined) | 28 | 8 | ? | / | -25 | -6%
Cc1c(Cl)c(-c2n[nH]c(=S)n2Cc2ccco2)nn1C | 8 | -1 | i | 4% | -54* | 6%
CN(Cc1cnccn1)Cc1ccccc1OCC(O)CN1CCc2ccccc2C1 (centres undefined) | 6 | -20 | i | -34% | -83* | -13%
NC(=O)COc1ccc(-n2cnnn2)cc1 | -3 | 1 | i | -15% | 13 | /
Cn1nnnc1SC(C(=O)Nc1cccc(C(F)(F)F)c1)c1ccccc1 (centres undefined) | -72* | -41 | i | 12% | -12 | -13%
CCOC(=O)[C@]12CCCC=C1N(Cc1ccc3c(c1)OCO3)C(=O)[C@H](CC(=O)N1CCC(c3ccccc3)CC1)C2 | -76* | -3 | ? | / | -11 | -24%
O=C(c1ccc(COc2ccc(Cl)cc2)cc1)N1CCCCC1 | -63* | -4 | i | -8% | 13 | -12%
Cc1ccc(NC(=O)CCc2c(C)nn(-c3ccc(N4CCOCC4)nn3)c2C)cc1F | -10 | -4 | i | 0% | 6 | 2%
CC[C@H](C)[C@H]1CNC(=S)N1CC1CCN(CCC23CC4CC(CC(C4)C2)C3)CC1 | -63* | -37 | i | 0% | -83* | -8%
COCc1cc(C)nc2c1C(=O)NC(c1ccc(C)cc1)N2Cc1ccccc1 (centres undefined) | / | 8 | i | / | / | -6%
Cc1ccc(Cn2c(SCC(=O)N(C)C3CCS(=O)(=O)C3)nc3ccccc3c2=O)cc1 (centres undefined) | -55* | -9 | ? | -1% | 1 | 8%
COc1cc(C#N)ccc1OC(=O)c1cccc(S(=O)(=O)N2CCN(C)CC2)c1 | -7 | -1 | i | 16% | ? | -19%
Cc1ccc(S(=O)(=O)N/N=C\c2cc([N+](=O)[O-])ccc2Cl)cc1 | 32 | -13 | i | -6% | -63* | -22%
COc1ccc(C(=O)c2oc3ccccc3c2NC(=O)c2cccc(OC)c2)cc1 | / | -11 | i | / | / | -7%
CCCCc1nn2c(=O)cc(COC(=O)c3ccccc3NC(=O)C3CCCCC3)nc2s1 | / | 2 | i | / | / | 1%
Cc1ccc(OCCCCN2CCCCC2)cc1 | -7 | -6 | / | -40% | -13 | /
CCOc1ccc2nc(N(CCCN(C)C)C(=O)c3ccc(S(=O)(=O)N4CCCC4)cc3)sc2c1 | 0 | -6 | i | -57% | -19 | ?
Cc1c(NC(=O)/C(C#N)=C/c2ccc(-c3ccc(Cl)c(Cl)c3)o2)c(=O)n(-c2ccccc2)n1C | -52* | 14 | ? | 8% | 22 | ?
COc1ccc(N(Cc2ccccc2)S(=O)(=O)c2ccc(C)cc2)cc1 | -22 | 0 | i | -10% | 9 | -38%
COc1cc(N/N=C(\C)c2ccc(O)c(C)c2)nc(-c2ccccc2)n1 | -59* | 21 | i | -34% | 39 | 23%
O=C(CN1CCN(C(=O)c2ccc(OCc3cn4ccccc4n3)cc2)CC1)Nc1cccc(F)c1 | -18 | -5 | i | 35% | 7 | -29%
Cn1ncc2c(Nc3ccc(Cl)c(Cl)c3)ncnc21 | 35 | 2 | ? | 10% | 38 | /
COc1cccc2sc(N(CCCN(C)C)C(=O)c3sc4ccccc4c3Cl)nc12 | -67* | -12 | ? | -15% | -14 | ?
CCOC(=O)c1c(-c2ccc(C)o2)csc1NC(=S)NC(=O)N(C)C | 54 | 1 | / | -46% | -55* | ?
SMILES | IL-1B inflam inh | D3 ag | ATXN viability | Integrin act MD | DRD3 antagonist | ATXN2 expr inh
Nc1ccc2c(c1)C(=O)c1ccc(N)cc1-2 | -76* | -9 | i | -18% | -6 | 0%
Cc1nc2c(cc1N)nc(C)n2Cc1ccccc1 | -12 | -10 | i | 12% | -51* | 6%
CS(=O)(=O)Nc1ccc(Br)cc1 | 27 | -7 | i | / | 0 | -6%
COC(=O)Cc1c(C)c2ccc(OCC(=O)NC3CCS(=O)(=O)C3)cc2oc1=O (centres undefined) | 3 | -3 | i | -19% | 1 | 6%
CCCn1c(=O)c2ccccc2n2c(SCCOc3ccc(Cl)cc3)nnc12 | 22 | -1 | i | 14% | -50* | -14%
COc1ccc2sc(-c3ccc(N(C)C)cc3)c(C#Cc3cncn3C)c2c1 | -6 | 83* | / | -38% | 234 | ?
N#CCSc1nc2c(sc(=S)n2Cc2ccco2)c(=O)n1-c1ccc(F)cc1 | -53* | -24 | i | -50% | 4 | -27%
Cc1ccc(SCC(=O)OCC(=O)NC2CCCCCC2)cc1 | 61 | 4 | i | 2% | 16 | -9%
CC1(C)CC(=O)C2=C(C1)Nc1ccccc1N(C(=O)C1CC1)C2c1ccco1 (centres undefined) | -15 | 0 | i | -37% | 2 | 10%
Cc1cc(NCCCN)nc(-c2ccccc2O)n1 | -62* | -6 | i | -30% | -23 | 2%
CC1CCN(CCc2nc3cc(NS(=O)(=O)c4ccccc4)ccc3n2C)CC1 | -16 | -4 | i | -55% | -75* | 52%
CC(C)CN(C(=O)CCC(=O)OC(C)C(=O)Nc1cccc(C#N)c1)c1c(N)n(CC(C)C)c(=O)[nH]c1=O (centres undefined) | 0 | 7 | i | -36% | -20 | 1%
CC(=O)C1C(=O)C=C(c2cccs2)CC1c1ccccc1 (centres undefined) | -14 | 1 | i | -12% | -3 | 0%
Cc1cc(C)nc(NS(=O)(=O)c2ccc(NC(=O)Cc3ccccc3F)cc2)n1 | 7 | 6 | i | 3% | 11 | 8%
CCCCCCOC(=O)C(C#N)c1nc2ccccc2nc1N1CCN(CC)CC1 (centres undefined) | ? | 1 | ? | -11% | -59* | 27%
Cc1cc(C)n(-c2nc3ccccc3nc2Nc2ccc3[nH]c(=O)[nH]c3c2)n1 | -13 | 42* | i | -16% | 25 | -20%
C[C@H](CCC(=O)O)[C@H]1CCC2C3C[C@H](O)[C@@H]4C[C@H](O)CC[C@]4(C)C3CC[C@@]21C (some centres undefined) | / | / | / | / | / | 0%

Source: PubChem
